The structures appear in SMILES notation. About 1,100 (1.7%) of roughly 63,000 compounds were called active. The sample as a whole holds a higher share of actives than the screen did. Potency and affinity values are given separately. Values without a mark were called inactive. Cut-off read from the data, not from the text of the source: active = cytotoxicity above about 50%; inactive = the rest.

A short description of this assay: HPDE-C7 pancreatic duct cell viability loss – fluorescence, HTS (AID 430).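 Note: cells exposed to compound for 48 hours before viability readout; 0% = vehicle and 100% = reference cytotoxic drug.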 The settings on record: HPDE-C7 pancreatic duct cells viability, at 10 µM, hits give high values.
`Cc1ccc(S(=O)(=O)N2CCC(C(=O)Nc3nnc(COc4ccccc4)s3)CC2)cc1`: the cytotoxicity is -3.6%.

Regarding `c1ccc(C(CN2CCOCC2)c2ccccc2)cc1`, the cytotoxicity is -12%.

`C1CCN(c2nc(N3CCCC3)nc(N3CCNCC3)n2)C1`: the cytotoxicity is 2.6%.

On to `CCCc1cc(C(=O)Cc2ccc(C(=O)OCC)o2)c(O)cc1O`, for which the cytotoxicity is 24%.

On to `c1ccc(Cc2nnc3sc(Nc4ccccc4)nn23)cc1`, for which the cytotoxicity is 3%.

Regarding `COc1ccc(CCNc2c(C)c(C)nc3ncnn23)cc1`, the cytotoxicity is 10%.

As to `Cc1cccc(-c2nnc3n2N=C(c2ccccc2Br)CS3)c1`, the cytotoxicity was 15%.

For the compound `CCCCOCCCNC(=O)c1c(-c2ccccc2)noc1C`, the cytotoxicity is 6.3%.

As for `Cn1c(=O)c2c(nc(Oc3ccccn3)n2C)n(C)c1=O`, the cytotoxicity was -12.5%.

As to `Cc1ccc(-n2nnc3c(=O)n(Cc4cccc(C)c4)cnc32)cc1`, the cytotoxicity is 0.4%.

As to `CCOC(=O)c1cnn(-c2ncnc3c2oc2ccccc23)c1N`, the cytotoxicity was -2.5%.

Turning to `Cc1c(C(=O)N(Cc2cccs2)C2CCS(=O)(=O)C2)oc2ccccc12` (stereo not drawn), the cytotoxicity was -22.1%.

`CCOC(=O)C1CCCN(CCCc2ccccc2)C1` (stereo not drawn): the cytotoxicity was -2.8%.

For the compound `Cc1cc(=O)c2ccccc2[nH]1`, the cytotoxicity was -8.3%.

Turning to `CCOc1ccc(-n2cc(C(=O)N3CCN(C)CC3)c3cc(OC)c(OC)cc3c2=O)cc1`, the cytotoxicity was -7.2%.

With `CCOC(=O)Cc1csc(NS(=O)(=O)c2ccc3c4c(cccc24)C(=O)N3CC)n1`, the cytotoxicity is 8.7%.

Take `CC(=O)c1cc2c(cc1NS(=O)(=O)c1ccc3c(c1)OCCO3)OCO2`: the cytotoxicity is 36.4%.

Consider `CCCn1c(NC(=O)c2ccccc2)nc2ccccc21`, for which the cytotoxicity is -20.2%.

For `Cc1oc(-c2ccc(Cl)cc2)nc1CN1CCC(C(=O)NCc2cccnc2)CC1`, the cytotoxicity was -28.8%.

For `COc1cc(C2C(C#N)=C(C)NC3=C2C(=O)CC(C)(C)C3)cc(OC)c1O` (stereo not drawn), the cytotoxicity is 3.7%.

Consider `O=C(CN1CCCC1)N1c2ccccc2Sc2ccccc21`, for which the cytotoxicity was -13.6%.

`CCOC(=O)Cn1nc(C)c(-c2ccccc2)c1N`: the cytotoxicity was -9.4%.

Regarding `CCc1cc(=O)oc2cc(OC(C)C(=O)O)c(Cl)cc12` (stereo not drawn), the cytotoxicity was 1.5%.

For `Cc1ccc(NCc2nnc(SCC(=O)Nc3cccc(O)c3)n2CC2CCCO2)c(C)c1` (stereo not drawn), the cytotoxicity is 8.8%.

Take `COc1cc(S(=O)(=O)N2CCN(c3ccccc3)CC2)ccc1Cl`: the cytotoxicity is -12.6%.

Consider `CCn1c(SCC(=O)N2CCCCC2)nnc1-c1ccc(S(=O)(=O)N2CCN(C)CC2)cc1`, for which the cytotoxicity is -22%.

`Cc1cccc(N2CCN(C(=O)c3ccc(N4CCCC4=O)cc3)CC2C)c1` (stereo not drawn): the cytotoxicity is -1.7%.

Consider `O=C(c1ccco1)N1CCN(c2nc(C3CC3)nc3sc4c(c23)CCCC4)CC1`, for which the cytotoxicity is 53.5% (active).

For `CCCOC(=O)Nc1nc2ccccc2o1`, the cytotoxicity is -8.2%.

For the compound `C=CCSC1=N/C(=C\C=C\c2ccco2)C(=O)S1`, the cytotoxicity is 45.9%.

Regarding `CC(C)Nc1nc(-c2ccccc2)nc(-n2ccnc2)n1`, the cytotoxicity is 58.3% (active).

For `CCCOc1ccc2nc(NC(=O)OC)[nH]c2c1`, the cytotoxicity is 61.4% (active).

As to `Cc1ccc2c(c1)-c1ccccc1S(=O)(=O)N2`, the cytotoxicity is 10.1%.

In the case of `COc1ccccc1NC(=O)C(O)C(O)C(=O)Nc1ccccc1OC` (stereo not drawn), the cytotoxicity was 6.7%.

For `O=C(O)c1ccc(N2CCCCC2)cc1`, the cytotoxicity was -6.8%.

Consider `O=C(NCc1ccco1)C1OCCc2ccccc21` (stereo not drawn), for which the cytotoxicity was -15.1%.

Consider `Cc1ccc(N2C(N)=NC(N)=NC23CCCC3)c(C)c1`, for which the cytotoxicity was -2.3%.

Turning to `CCC(Sc1nncn1C)C(=O)Nc1nnc(-c2ccccc2Cl)s1` (stereo not drawn), the cytotoxicity was 3.8%.

On to `Cc1ccccc1-c1noc(-c2ccc(O)cc2)n1`, for which the cytotoxicity was 52.8% (active).

For `CCCc1cc(C(=O)Nc2sc3c(c2C#N)CCC3)no1`, the cytotoxicity is 5.7%.

Turning to `Cc1ccc(C2CC(=O)c3cnc(N4CCN(c5ccccc5)CC4)nc3C2)cc1` (stereo not drawn), the cytotoxicity was 9.3%.

`COc1ccc(Cl)cc1S(=O)(=O)N1CCN(C)CC1`: the cytotoxicity is -4.6%.

On to `Cc1ccc(C)c(N2CCN(C(=O)c3ccc(CS(=O)(=O)c4ccccc4C)o3)CC2)c1`, for which the cytotoxicity was 55.6% (active).

As for `COC(=O)CC(=O)CSc1nc2c(cc1C#N)CCC2`, the cytotoxicity is 76.1% (active).

As for `O=C(Cn1nnc(-c2ccc(N3CCOCC3)cc2)n1)OC1CCCCC1`, the cytotoxicity is -25.2%.

For `O=C1c2oc3ccccc3c(=O)c2C(c2cccc(O)c2)N1CCCN1CCOCC1` (stereo not drawn), the cytotoxicity is -13.7%.

Consider `CCc1nnc(NC(=O)NCN2C(=O)C3C4C=CC(C4)C3C2=O)s1` (stereo not drawn), for which the cytotoxicity is 3%.

As to `O=c1[nH]c(NCCO)nc2c1C1(CCCCC1)Cc1ccccc1-2`, the cytotoxicity was 13.1%.

As to `Cc1cc(C)c2nc(C(F)(F)F)nc(N3CCN(C(=O)c4ccco4)CC3)c2c1`, the cytotoxicity is 3.3%.

On to `CNc1sc(C(=O)c2cccs2)c(N)c1-c1nc2ccccc2s1`, for which the cytotoxicity was 33.3%.

Regarding `CC(C)(C)c1ccc(Cn2nnc3c(=O)[nH]c(C4CCN(C(=O)Cc5cccs5)CC4)nc32)cc1`, the cytotoxicity is 0.2%.

In the case of `CC(=O)OC[C@H]1O[C@@H](n2ncc(=O)[nH]c2=O)[C@H](OC(C)=O)[C@@H]1OC(C)=O`, the cytotoxicity was 56.2% (active).

Consider `COc1ccccc1-n1c(SC)nc(O)cc1=O`, for which the cytotoxicity was 4.6%.

In the case of `O=C(CN1C(=O)CSc2ccccc21)NCCC1=CCCCC1`, the cytotoxicity is -11%.

`O=C(CCCN1CCOCC1)c1ccc2c(c1)OCCO2`: the cytotoxicity is 7.8%.

In the case of `O=C(CN(CCc1ccccc1)C(=O)CNS(=O)(=O)c1ccccc1)NCC1CCCO1` (stereo not drawn), the cytotoxicity was -10.5%.

With `CCN1C(=O)c2cccc3c(NC(=O)c4cccc(N5C(=O)CCC5=O)c4)ccc1c23`, the cytotoxicity was -19.8%.

Regarding `CC(C)CN(C#N)c1nc(N2CCOCC2)nc(N2CCOCC2)n1`, the cytotoxicity is 6.3%.

As for `Cc1ccc(S(=O)(=O)Nc2ccc(NC(=O)CN3CCCCC3)cc2)cc1`, the cytotoxicity is -3%.

With `Cc1ccc(N2CCN(CCc3nc4cc(NS(C)(=O)=O)ccc4n3C)CC2)cc1`, the cytotoxicity is -22.1%.

With `COc1ccc(NC(=O)CSC2=C(C#N)C(c3ccco3)C3=C(CCCC3=O)N2)c(OC)c1` (stereo not drawn), the cytotoxicity was -2.1%.

As to `Cc1ccc(S(=O)(=O)N(CCC#N)CCN2CCCC2)cc1`, the cytotoxicity is -4.9%.

With `Nc1nnc(SCc2ccc(F)cc2)s1`, the cytotoxicity is -16.7%.

Regarding `CS(=O)(=O)N1CCc2cc(C(=O)O)ccc21`, the cytotoxicity is -2.9%.

Regarding `Cc1ccc(-n2c(SCC(N)=O)nnc2-c2cccnc2)c(C)c1`, the cytotoxicity is -1.8%.

As to `COC(=O)c1ccsc1NC(=O)c1ccc(Cl)s1`, the cytotoxicity was -0.2%.

In the case of `Nc1nc(F)nc2c1ncn2[C@@H]1O[C@H](CO)[C@@H](O)[C@@H]1O`, the cytotoxicity was 13.2%.

Regarding `Cc1cc(C)c(C#N)c(SCS(=O)c2ccc(C(C)(C)C)cc2)n1` (stereo not drawn), the cytotoxicity was -4.8%.

Turning to `COc1ccc(CCNC(=O)c2cc3ccccn3n2)c(OC)c1OC`, the cytotoxicity is -7%.

For `COc1ccc(CC(=O)NCc2ccccc2Cl)cc1S(=O)(=O)N1CCOCC1`, the cytotoxicity is 1.1%.

Regarding `Cc1ccc(NC(=O)c2ccco2)cc1C`, the cytotoxicity was -2.6%.

For the compound `CCOC(=O)c1sc(NC(=O)CSc2nc3c(cc2C#N)CCC3)c(C#N)c1C`, the cytotoxicity is 4.5%.

As to `CN(C)C(=O)COn1c(SCC(=O)N(C)C)nc2ccccc2c1=O`, the cytotoxicity is -6.6%.

As for `O=S(=O)(Nc1cccc2ncccc12)c1cccs1`, the cytotoxicity was 45.6%.

For the compound `CCc1cc2c3c(c(=O)oc2cc1OC)CCCC3`, the cytotoxicity was 0%.

On to `Cc1ccc(-c2nn3c(C)nnc3s2)cc1NC(=O)c1ccc(Br)o1`, for which the cytotoxicity was -10.8%.

Turning to `CCOC(=O)N1CCN(c2c(-c3ccc(C(C)C)cc3)c(=O)c2=O)CC1`, the cytotoxicity was 1.3%.

On to `N#Cc1c(NCCCO)nc(-c2ccccc2)c2c1CCCC2`, for which the cytotoxicity was 38.6%.

Regarding `C/C(=N\O)c1c(C)c2ccccc2n1C`, the cytotoxicity is -0.6%.

As to `Cc1cc(N2CCN(C(=O)c3ccco3)CC2)n2nc(C)nc2n1`, the cytotoxicity is 3%.

Regarding `CSc1nc(-c2ccco2)cc(-c2ccccc2)c1C#N`, the cytotoxicity is -2.3%.

With `COc1cccc(C=NCCNC(=O)c2nonc2N)c1O`, the cytotoxicity is 9.3%.

As to `CC(C)COC(=O)C(C#N)c1nc2ccccc2nc1N1CCN(Cc2ccccc2)CC1` (stereo not drawn), the cytotoxicity was -14%.

For the compound `CCN(CC)c1ccc2c(C)c(-c3ccc(N)cc3)c(=O)oc2c1`, the cytotoxicity was 11%.

For `O=C1c2ccccc2C(=O)N1CCc1nc2ccccc2c(=O)n1CCCn1ccnc1`, the cytotoxicity was -20.5%.

Turning to `CCC(C)NC(=O)c1c(N)n(/N=C/c2cccnc2)c2nc3ccccc3nc12` (stereo not drawn), the cytotoxicity was 41.4%.

For the compound `CC1CCN(C(=O)CSc2nnc(-c3cc4ccccc4cc3O)n2Cc2ccco2)CC1`, the cytotoxicity is 22.2%.

As for `COc1cc(CC(=O)NCc2ccc3c(c2)OCO3)cc(OC)c1OC`, the cytotoxicity is -7.2%.

Regarding `CC1CCCCN1CCn1cnc2c([nH]c3ccccc32)c1=O` (stereo not drawn), the cytotoxicity is -2.1%.

Regarding `O=C(c1ccccc1)N1CCCCC(Sc2nnnn2-c2ccccc2)C1=O` (stereo not drawn), the cytotoxicity was -6.2%.

As to `CCc1ccccc1-n1cnc2cc(C(=O)O)ccc21`, the cytotoxicity is -20.8%.

For the compound `CCn1c(SCC(=O)Nc2oc(-c3ccccc3)c(-c3ccccc3)c2C#N)nnc1-c1ccco1`, the cytotoxicity was 32.7%.

Regarding `Cn1c(C(=O)NC2CCCC2)cc2c(=O)n(C)c3ccccc3c21`, the cytotoxicity is 3.5%.

On to `COc1ccc(C(OC(=O)c2c(C)noc2C)C(=O)NC2CCCC2)cc1` (stereo not drawn), for which the cytotoxicity was 1.7%.

With `CCn1c(-c2c[nH]c3ccccc23)n[nH]c1=S`, the cytotoxicity was 6.5%.

`COc1ccccc1C(=O)Nc1nnc(-c2ccc(Cl)cc2)o1`: the cytotoxicity is -10.4%.

Regarding `O=C(Nc1c(F)cc(F)cc1Br)c1ccco1`, the cytotoxicity is 0.6%.

Regarding `OCCNc1ncnc2c1c(-c1ccccc1)c(-c1ccccc1)n2Cc1ccco1`, the cytotoxicity was 37.5%.
